From PubChem BioAssay AID686978 (National Center for Advancing Translational Sciences (NCATS), 2013)
About 64,000 (15%) of roughly 420,000 compounds were called active. Inconclusive results (about 27%) are left out. Calls follow the shape of the dose curve; as a rule, active = well fitted inhibition curve with a large enough effect; inconclusive = small, poorly fitted or top-dose-only effect; inactive = flat fitted curve, though single readings scatter. Not all results are given here.

assay: qHTS for Inhibitors of human tyrosyl-DNA phosphodiesterase 1 (TDP1): qHTS in cells in absence of CPT; conditions: DT40 Tdp1-/- hTDP1 cells, no CPT, ATP luminescence, 48 h; activity change, negative = growth inhibition: at 46.2 µM (top of the series); also: nearly all actives have a fitted effect of over 55% in size
Outline: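 Chicken DT40 Tdp1-/- cells complemented with human TDP1, screened without camptothecin (DMSO vehicle only), 400 cells/well. Compounds pin-transferred, cells incubated at 37 °C for at least 48 hr. Growth read as ATP-dependent luminescence (CellTiter-Glo, 30 min at RT).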
% is scaled to controls: 0 for no effect and ±100 for the full control effect; potency is read from the fitted curve at half-maximal effect.

Row | SMILES | activity change, negative = growth inhibition | Potency
1 | Cc1nc2cc3c(cc2s1)OCO3 | -7.5% (inactive) | 
2 | Cc1nnc(SCCCCSc2nnc(C)c(=O)[nH]2)[nH]c1=O | -4.3% (inactive) | 
3 | COCC(=O)N1CCCC(C(=O)c2ccc(C(F)(F)F)cc2)C1 (centres undefined) | 4.79% (inactive) | 
4 | Cc1cc(C(=O)O)c(S(C)(=O)=O)s1 | 0.116% (inactive) | 
5 | COc1ccc2c(c1)CCc1c(C(=O)Nc3c(C)n(C)n(-c4ccccc4)c3=O)noc1-2 | -24.4% (inactive) | 
6 | Cc1ccc(CCCOC(=O)C[N+]2(C)CCCCC2)cc1 | -5.38% (inactive) | 
7 | Cc1cccc(-n2ncc(C(=O)N3CCc4ccccc4C3)c2C2CCN(C(=O)OC(C)(C)C)CC2)c1 | -6.29% (inactive) | 
8 | O=C(CCc1c[nH]c2ccccc12)NCCOc1ccccc1 | -22.9% (inactive) | 
9 | CC1(C)C2CC[C@]3(C)C(CC=C4[C@@H]5C[C@@](C)(CO)CC[C@]5(C(=O)O)CC[C@]43C)[C@@]2(C)CC[C@@H]1O (some centres undefined) | -5.43% (inactive) | 
10 | COc1ccc(NC(=O)COC(=O)c2ccncc2)c(OC)c1 | -8.51% (inactive) | 
11 | COc1cc(=O)n2c(c1C(=O)N(C)Cc1nonc1C)CCN(C(=O)c1ccc(C)cc1C)CC2 | -1.72% (inactive) | 
12 | C=CCSc1nc(Cc2ccc(Cl)cc2)nc2ccccc12 | -0.879% (inactive) | 
13 | COc1ccc(CNC(=O)COC(=O)CCS(=O)(=O)c2ccc(C)cc2)cc1OC | 1.8% (inactive) | 
14 | COc1ccc(NC(=O)C2CCCN(S(=O)(=O)c3cccc4nonc34)C2)cc1Cl (centres undefined) | -4.62% (inactive) | 
15 | CCCCN1C(=O)c2[nH]nc(-c3ccccc3O)c2C1c1cccc(OCc2ccccc2)c1 (centres undefined) |  | 18.4 µM (active)
16 | Nc1nc(NCc2ccccc2)n(-c2ccccc2)n1 | -8.65% (inactive) | 
17 | Cc1csc(/N=C/N(C)C)c1C#N | -18% (inactive) | 
18 | O=C1Nc2ccc(Br)cc2/C1=N/N=C/C1=C(N2CCOCC2)C(=C\c2ccccc2)/CC1 |  | 23.1 µM (active)
19 | COc1ccccc1OCC(=O)Nc1c2c(nn1-c1ccc(F)cc1)CS(=O)(=O)C2 | -2.31% (inactive) | 
20 | COc1ccc(Cc2nnnn2CC(=O)O)cc1 | 8.47% (inactive) | 
21 | CCOc1ccccc1CNC(=O)c1cnc2c(-c3ccc(OCC)c(OCC)c3)c(C)nn2c1C |  | 11.6 µM (active)
22 | COc1ccc(-c2csc(Cc3nc(O)cs3)n2)cc1 |  | 14.6 µM (active)
23 | O=C(CNC(=O)N1CC(=O)Nc2ccccc21)Nc1ccc(Br)cc1F | -0.716% (inactive) | 
24 | Cc1ccc(SCC(=O)Nc2ncc(C)s2)cc1 | -28.1% (inactive) | 
25 | Cc1ccccc1NC(=O)C(C)OC(=O)CCC(=O)N(CC(C)C)c1c(N)n(CC(C)C)c(=O)[nH]c1=O (centres undefined) | -7.3% (inactive) | 
26 | CC(C)(C)c1ccc(S(=O)(=O)N2CCN(C(=O)c3ccc4c(c3)C(=O)N(Cc3ccncc3)C4=O)CC2)cc1 | -20.4% (inactive) | 
27 | CNC(=S)N/N=C/c1ccc(OCc2ccccc2)c(Br)c1 |  | 10.3 µM (active)
28 | Cc1ccnc(NS(=O)(=O)c2ccc(NC(=O)c3ccc(S(=O)(=O)N(C)C)cc3)cc2)n1 | -2.78% (inactive) | 
29 | CCN1N=C(c2ccccc2)CCC1=O | 0.898% (inactive) | 
